Compound activity: PubChem BioAssay, University of Pittsburgh Molecular Library Screening Center
The sample as a whole holds a higher share of hits than the screen did.
HIV RNase H inh-1 – HIV-1 RT RNase H inhibitors, primary screen, biochemical, fluorescence | Gag-Pol polyprotein (Human immunodeficiency virus type 1 group M subtype B (isolate … | RT-RNase H RNA/DNA duplex cleavage | inhibition, % at 10 µM | 65,000 tested, 1.9% active | AID 565, 2006; in the data active means inhibition above about 50%
HIV RNase H inh-2 – HIV-1 RT RNase H inhibitors, retest, confirmation, biochemical; shares compounds with HIV RNase H inh-1; Recombinant RT RNase H, fluorescent RNA/DNA duplex cleavage; inhibition, % at 10 µM; 1,000 tested, 39% active; in the data active means inhibition above about 48%
* = called active by the depositor; ? = inconclusive.

SMILES	HIV RNase H inh-1	others
CC(=Nc1ccccc1)Nc1ccccc1	24.5
CCN(CC)C(=O)Cn1nc(-c2ccccc2O)nc1SCC(=O)Nc1ccc(OC)cc1	-4.7
Oc1ccc(C(=S)N2CCCCC2)cc1Cl	-1.6
COc1ccccc1-c1nnc2n1N=C(C(C)(C)C)CS2	-17.7
CCCCc1ccc(NC(=O)OC)cc1	-13.8
CCN1C(=O)/C(=C2/Sc3ccc(OC)cc3N2C)SC1=Nc1ccc(C(C)=O)cc1	6.2
CCSC1=C(C#N)C(c2ccc(F)cc2)CC(=O)N1 (configuration not stated)	-2.1
COc1ccc(NC(=O)N2CCCCC2)cc1	-0.5
COCCN(CC(=O)NCc1ccccc1)C(=O)CCC(=O)Nc1ccccn1	-10.2
CCOc1ccc(C(C)=O)cc1CSc1nnc(-c2cccs2)n1CC1CCCO1 (configuration not stated)	1.4
CSc1ccc(N2C(=O)NC3(CCCCC3)C2=O)cc1	-49.6
Cc1cc(C2C(C#N)=C(N)SC(N)=C2C#N)c(C)s1	44.6
O=C(CCN1C(=O)c2ccccc2C1=O)Nc1ccc(F)cc1	-5.5
Cn1c(=O)[nH]c(=O)c2c1nc(N1CCN(Cc3ccccc3)CC1)n2CCCc1ccccc1	-2.7
O=C(NC1CCCCCCC1)c1ccco1	-13.6
O=C(CCn1nnc2ccccc21)N1CCC(O)(c2cccc(F)c2)CC1	-3.8
CCOC(=O)Cc1csc(NC(=O)c2ccco2)n1	-5.7
Cc1cccc(OCc2nnc(SCc3cc(=O)n4cc(Br)ccc4n3)o2)c1	-33.2
CC1=C(C#N)C(c2cn(-c3ccccc3)nc2-c2cccs2)C(C#N)=C(C)N1	3.7
CN(C)S(=O)(=O)NCc1ccc2c(c1)OCO2	-4.0
O=C1N2CN(C(c3ccccc3)c3ccccc3)CN=C2SC1(CO)CO	-1.8
N#CCCN1CCN(C(=S)c2ccc(-c3ccc(Cl)cc3)o2)CC1	56.4*	HIV RNase H inh-2=12.5
CCCCn1cnc2c(c1=O)c1nc3ccccc3nc1n2Cc1ccc2c(c1)OCO2	4.7
CCC1CCCCN1C(=O)CSc1nnc(-c2cccs2)o1 (configuration not stated)	-0.1
CCN(CC)C(=O)CSC1=C(C#N)C(c2cccs2)C=C(C)N1 (configuration not stated)	-4.0
SMILES	HIV RNase H inh-1	others
CCCCCCC(N)CC(=O)O (configuration not stated)	-2.8
O=C(CCN1C(=O)c2ccccc2C1=O)Nc1ccc(-c2cn3ccsc3n2)cc1	13.2
c1ccc(Nc2nc3ccccc3[nH]2)nc1	79.5*	HIV RNase H inh-2=30.8
CCCCP(=O)(O)CCC(=O)O	-4.7
CCn1c(SCC(=O)Nc2oc(-c3ccccc3)c(-c3ccccc3)c2C#N)nnc1-c1ccco1	64.1*	HIV RNase H inh-2=13.5
CCC(OC(=O)c1cc2sccc2n1C)C(=O)NCc1ccco1 (configuration not stated)	4.6
Fc1ccc(-n2[nH]nnc2=S)cc1N1CCCC1	63.4*	HIV RNase H inh-2=-6.1
COC(=O)c1ccc(C2C(C(=O)Nc3ccc(C)cc3C)=C(C)Nc3ncnn32)cc1 (configuration not stated)	2.0
CCN1C(=O)/C(=C2/Sc3ccc(OC)cc3N2C)SC1=Nc1cccc(O)c1	51.2*	HIV RNase H inh-2=27.6
O=C1c2ccccc2C(=O)N1c1ccc(-c2nc3ccccc3o2)cc1	13.2
CCN(CC)S(=O)(=O)c1cc(C(=O)NC2CCCCC2)ccc1C	1.9
O=S(=O)(Nc1ccc2c(c1)OCCO2)c1cnc[nH]1	1.5
C=CCn1c(-c2c[nH]c3ccccc23)n[nH]c1=S	57.3*	HIV RNase H inh-2=16.0
Cc1cc(C)c(S(=O)(=O)N(C)CC(=O)NC2CCCC2)c(C)c1	-1.1
CC(C)(C)C1=Nn2c(nnc2-c2ccccn2)SC1	64.2*	HIV RNase H inh-2=69.5*
Cc1ccsc1/C=c1\sc2ncnn2c1=O	1.6
COc1ccccc1NC(=O)N1CCCC1C(=O)NC12CC3CC(CC(C3)C1)C2 (configuration not stated)	-4.7
CCCCCn1c(N2CCN(c3cccc(Cl)c3)CC2)nc2c1c(=O)[nH]c(=O)n2C	-10.0
Cc1ccc(-c2nc(CS(=O)CC(=O)NC3CCC(C)CC3)c(C)o2)cc1 (configuration not stated)	-3.9
COc1ccc(-n2c(C)cc(C(=O)Cn3nnc4ccccc4c3=O)c2C)cc1	-12.2
CCCCOc1ccc(/C=c2\sc3ncnn3c2=O)cc1	15.3
CCOc1ccc(-n2c3nc4ccccc4nc3c3c(=O)n(Cc4ccco4)cnc32)cc1	4.0
CCCC(=O)Nc1nnc(CC(=O)N2CCCC2)s1	2.0
C=C(C)Cn1c(SCCCO)nc2c1c(=O)[nH]c(=O)n2C	-3.3
COc1ccc(N2CCN(C(=O)CNC(=O)Cn3c(C)cc4ccccc4c3=O)CC2)cc1	-5.9
SMILES	HIV RNase H inh-1	others
Cc1oncc1C(=S)Nc1ccccc1	74.3*	HIV RNase H inh-2=24.8
COc1ccc(CCNC(=O)C2CCN(Cc3nc(-c4ccc(Cl)cc4)oc3C)CC2)cc1OC	-0.8
CCC1Oc2ccc(C)cc2N(CC(=O)NCc2cccc(OC)c2)C1=O (configuration not stated)	-1.8
O=C(CSc1ncnc2c1oc1ccccc12)NC1CCCCC1	7.5
O=C(CN1C(=O)c2ccccc2C1=O)Nc1ccc(-c2nc3ccccc3o2)cc1	66.3*	HIV RNase H inh-2=0.7
C/C(N)=C(/C#N)C(=O)CSc1nnc(-c2ccc(OC(F)F)cc2)o1	-3.5
Cc1ccccc1N=C1NC(=O)CS1	-3.1
COC(=O)C(C)Sc1nc2c(c(=O)n(C)c(=O)n2C)n1CCC(C)C (configuration not stated)	3.7
Cc1sc2nc(CN(Cc3cccs3)C(=O)NC3CCCCC3)[nH]c(=O)c2c1C	-6.0
O=C(Nc1ccc(-c2nc3ccccc3o2)cc1)c1ccc2c(c1)OCO2	26.9
CCOC(=O)C1CCCN(C(=O)CSc2nccn2C)C1 (configuration not stated)	5.4
CCC(=O)/C=C1\Sc2ccc(OC)cc2N1CC	-4.6
COC(=O)c1c(N)sc(C(=O)N2CCOCC2)c1C	-0.2
Cn1c(=O)[nH]c(=O)c2[nH]c(N(Cc3ccccc3)Cc3ccccc3)nc21	12.3
Cc1cc(O)c(C(C)C)cc1N=C1CSC(=O)N1	66.9*	HIV RNase H inh-2=?
CCCCCCn1c(SCC(=O)OC)nc2c1c(=O)[nH]c(=O)n2C	92.5*	HIV RNase H inh-2=65.6*
COc1ccc(N2C(=O)CC(Sc3nnc(-c4ccccc4)o3)C2=O)cc1 (configuration not stated)	-1.2
Cn1c(-c2ccc(C(C)(C)C)cc2)n[nH]c1=S	37.5
COc1cccc(N2C(=O)C3C(C2=O)C2C=CC3C23CC3)c1 (configuration not stated)	4.1
COc1cccc(N2CCN(Cc3coc4c(Cl)cc(Cl)cc4c3=O)CC2)c1	35.9
COc1cc(N2CCCC2)c(OC)cc1/C=c1/sc2nc3ccccc3n2c1=O	9.6
O=C(Nc1ccc2nc(-c3ccco3)c(-c3ccco3)nc2c1)N1CCCCCC1	96.5*	HIV RNase H inh-2=52.7*
CC(C)(C)C1=Nn2c(nnc2-c2ccccc2F)SC1	-15.7
